# Screens: PubChem BioAssay, The Scripps Research Institute Molecular Screening Center
# CHO-K1 Ca antag – nonselective inhibitor or artifact in parental CHO-K1 cells | 360,000 compounds, 0.6% hits | inhibition, % at 3 µM | ATP-induced calcium, Fluo-8 fluorescence | AID 602250;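 active means inhibition above a per-plate cutoff, the plate's mean sample inhibition plus 3 SD, cut at about 24% in these data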;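 further: 0% = DMSO plus EC80 ATP and 100% = DMSO alone without ATP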
# M1 antag – blocks human M1 muscarinic receptor | P11229 | CHO-K1 hM1, Fluo-8 calcium fluorescence, ACh EC80 antagonist | inhibition, % at 3 µM | 360,000 compounds, 1.3% hits | AID 588852;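 active means percent inhibition above its own plate's cutoff, namely the mean of that plate's compound wells plus 3 SD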;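 further: peak over basal fluorescence ratio during 140 s after agonist addition; 0% = ACh EC80 plus DMSO and 100% = DMSO alone without agonist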
# Target sequence (P11229 whole entry, looked up): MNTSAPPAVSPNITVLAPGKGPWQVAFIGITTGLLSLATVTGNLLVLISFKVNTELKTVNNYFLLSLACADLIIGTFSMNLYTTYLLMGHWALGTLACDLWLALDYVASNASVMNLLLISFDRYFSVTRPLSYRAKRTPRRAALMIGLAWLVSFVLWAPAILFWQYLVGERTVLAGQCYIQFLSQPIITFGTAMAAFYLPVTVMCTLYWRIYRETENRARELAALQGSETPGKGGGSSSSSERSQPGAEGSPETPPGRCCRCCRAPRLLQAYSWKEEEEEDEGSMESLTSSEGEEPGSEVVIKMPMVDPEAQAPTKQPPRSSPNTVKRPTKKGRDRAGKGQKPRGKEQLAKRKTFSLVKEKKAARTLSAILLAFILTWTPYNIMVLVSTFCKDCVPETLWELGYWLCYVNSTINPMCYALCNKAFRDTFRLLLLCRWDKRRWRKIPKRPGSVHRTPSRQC
# M1 ag parental – counter-screen for M1 agonists: effect in parental CHO-K1 cells; activation, % at 3 µM; AID 602248; Fluo-8 calcium fluorescence; scaled to maximal ATP response, vehicle zero; 360,000 compounds, 0.48% hits; in the data active means activation above about 15%;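 further: untransfected CHO-K1 host cells lacking M1 receptor as counterscreen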
# CHO-K1 Ca PAM – M1 PAM counterscreen hit in parental CHO-K1 cells | 360,000 compounds, 0.02% hits | AID 602247 | activation, % at 3 µM | ATP EC20, Fluo-8 calcium fluorescence; 0% at ATP EC20, 100% at ATP max;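 active means activation above the run cutoff, the mean activation of all test compounds plus 3 SD, cut at about 40% in these data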;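 further: peak over basal fluorescence ratio in a 140 s read after ATP addition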
# M1 PAM – human CHRM1 positive allosteric modulation; P11229; CHO-K1 hM1, Fluo-8 calcium fluorescence, ACh EC20; 0% = ACh EC20, 100% = maximal ACh; AID 588819; activation, % at 3 µM; 360,000 compounds, 0.088% hits; in the data active means activation above about 19%, passing the limit was not always enough
# CHRM1 agonist – agonists of human M1 muscarinic receptor; P11229; CHO-K1 hM1, Fluo-8 calcium fluorescence, agonist mode; 0% DMSO, 100% acetylcholine EC100; activation, % at 3 µM; 360,000 compounds, 0.33% hits; AID 588814;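 active means activation above the run's mean compound activation plus 3 SD, cut at about 16% in these data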;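 further: peak over basal fluorescence ratio within a 140 s kinetic read after compound addition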
# An asterisk follows results filed as active. Sampled rows, rich in hits. Any-hit rate of the full collection: about 2.4%.
SMILES,CHO-K1 Ca antag,M1 antag,M1 ag parental,CHO-K1 Ca PAM,M1 PAM,CHRM1 agonist
CCCNC(=O)C1(C)CCN(C(=O)c2sccc2C)C1 (centres undefined),7,-24,0,6,13,0
C=CCCC(=O)N1C[C@H]2CON(C)[C@H]2C[C@H]1c1ccc(N2CCCCC2)cc1,7,1,0,9,7,-7
CN(C)C(CNC(=O)c1ccc(NC(=O)c2cccs2)cc1)c1ccccc1 (centres undefined),-2,20,1,0,-25,-12
COc1ccccc1CCc1nnc(CCC(=O)N(C)Cc2cccc3cnccc23)o1,25*,16,0,-16,-9,-7
O=C(NCc1ccc(Cl)cc1)c1ccc(CNc2c(N3CCCC3)c(=O)c2=O)cc1,-6,9,1,11,-4,-4
CCc1cccc2cc3c(N)c(C(=O)Nc4ccc(S(=O)(=O)N5CCCC5)cc4)sc3nc12,19,33,16*,15,-8,11
CC1([N+](=O)[O-])COC(c2cccc3ccccc23)OC1 (centres undefined),26*,11,0,-15,-9,-2
COc1ccc(C(=O)C2CCCN(C3Cc4ccccc4C3)C2)c(OC)c1 (centres undefined),19,29*,0,-16,-31,-15
C[C@H](CO)N1C[C@H](C)[C@@H](CN(C)S(=O)(=O)c2cn(C)cn2)Oc2c(NS(=O)(=O)c3ccc(F)cc3)cccc2C1=O,-8,-15,1,14,6,-2
O=C(NCC1CCCO1)c1cc([N+](=O)[O-])ccc1N1CCC(Cc2ccccc2)CC1 (centres undefined),-17,7,1,17,-9,-7
O=C(NCc1cccs1)c1cc(-c2ccc(O)cc2)on1,5,-16,5,-4,4,17*
CN1CCN(S(=O)(=O)c2cccc(C(=O)N(Cc3nnc(-c4ccccc4Cl)o3)C3CC3)c2)CC1,4,-7,17*,-3,5,-1
COc1cc(/C=C2\SC(=S)N(Nc3ccccc3)C2=O)ccc1O,24*,24,27*,8,-11,23*
CCOC(=O)N1CCC(N2CCN(c3cc(C)ccc3C)CC2)CC1,-10,51*,2,3,-12,4
Cc1cc([N+](=O)[O-])nn1CC(=O)NCc1nc2ccccc2[nH]1,16,25,3,-16,-12,-5
CCOC(=O)c1c(C)[nH]c(C(=O)COC(=O)c2ccc(N3CCCC3=O)cc2)c1C,27*,-12,0,-7,7,-2
O=C(O)c1ccccc1C(=O)c1ccc2c(c1)CCC2,8,-21,0,-8,21,-2
O=C(O)c1cccc2c1C(=O)c1ccc(N3CCN(Cc4ccc5c(c4)OCO5)CC3)cc1S2(=O)=O,1,-3,3,16,-2,-6
CC(=O)N1CCc2cc(S(=O)(=O)N3CCc4ccccc4C3)ccc21,-9,-6,1,20,14,-2
CCC(=O)NCC(c1ccco1)N1CCN(c2ccc(OC)cc2)CC1 (centres undefined),-1,-10,17*,7,11,8
Oc1[nH]c2ccccc2c1/C=N/N1CCCCC1,-11,22,1,28,-12,32*
CC1CN(c2nc3c(c(=O)n(Cc4ccc(Cl)cc4)c(=O)n3C)n2C)CC(C)O1 (centres undefined),28*,-1,0,-8,6,-5
O=C(Nc1cccc(C(F)(F)F)c1)C1CCN(S(=O)(=O)c2ccc(N3CCCC3=O)cc2)CC1,22,33,16*,2,-8,2
N#CC(C#N)=C(Nc1ccc(F)cc1)SCc1cccc(Br)c1,26*,24,10,16,-10,3
Cc1ccc(OCc2cc(C(=O)N3CCC(Oc4cccnc4)CC3)no2)cc1C,25*,26,16*,-1,-21,-6
SMILES,CHO-K1 Ca antag,M1 antag,M1 ag parental,CHO-K1 Ca PAM,M1 PAM,CHRM1 agonist
O=C(NNC(=S)NC(=O)c1cccc([N+](=O)[O-])c1)c1ccc(O)cc1,-12,-9,0,1,8,-3
CC(=O)Nc1ccc(OCC(=O)Nc2ccc(Cl)c(S(=O)(=O)N3CCOCC3)c2)cc1,12,37*,11,-8,-26,4
CC(C)OC(=O)NCCOC(=O)Nc1ccc(Cl)c(Cl)c1,17,22,6,8,-4,1
CCN(CC)CCOC(c1ccccc1)c1ccc(C)cc1 (centres undefined),1,96*,1,19,-26,-7
COc1ccc(Br)cc1C(=O)Nc1ccccc1N1CCN(C(=O)c2ccccc2)CC1,2,-2,0,-11,12,0
CCCOc1ccc(CC(=O)NCCc2ccccc2)cc1OC,-1,0,0,-11,17,2
Cc1cc(NC(=O)Cc2cc(F)cc(F)c2)no1,1,-15,0,-11,13,-4
O=S(=O)(c1cccc2cnccc12)N1CCCNCC1,1,-9,0,-6,-5,-6
O=C(Nc1ccc(-c2nc3cccnc3s2)cc1)c1cccnc1Cl,-10,-4,3,18,3,2
COc1ccc(-n2nc(C(=O)NCC(=O)N3CCN(Cc4ccc5c(c4)OCO5)CC3)c3ccccc3c2=O)cc1OC,-14,41*,3,7,-18,1
FC(F)(F)C1=NNC(c2ccc3ccccc3c2)=NN1,0,-13,0,13,4,0
COc1ccc(S(=O)(=O)/N=C2/NC(=O)/C(=C\c3cc(OC)c(OC)cc3[N+](=O)[O-])S2)cc1,-7,-19,1,18,13,0
COCCNc1nc(NCc2ccccc2OC)c2sccc2n1,-14,-5,7,12,-1,-3
Cc1cc(N2CCN(c3ccccn3)CC2)n2nc(C)nc2n1,12,-3,0,-4,6,-2
Cc1ccc(-c2nc3ncccc3o2)cc1NC(=O)C(C)(C)C,-15,-21,2,28,10,-2
O=S(=O)(c1cccc2cccnc12)N1CCOCC1,-2,-4,0,12,2,-3
CN1\C(=C/C=C/C=C/C=[N+](C)C)C(C)(C)c2ccccc21,14,47*,26*,-4,-20,53*
COc1ccc(CCn2nnnc2CN2CCN(C(=O)c3ccco3)CC2)cc1OC,24*,-5,14,-15,9,-10
COc1ccc(S(=O)(=O)N2CCC(C(=O)NCc3cccs3)CC2)cc1,-10,4,2,13,0,-5
O=C(c1cc(=O)[nH]c2ccccc12)N1CCN(S(=O)(=O)c2ccc(Cl)cc2)CC1,-7,23,9,-1,-10,-1
OC(CC#CCN1CCCC1)(c1ccccc1)c1ccccc1,-1,100*,1,13,-25,-6
